Reference: PubChem BioAssay (NCI)
About 83,000 compounds went through this panel and 20% of them were active in at least one assay; those are over-represented in the sample as a whole.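 Results are percent growth after 48 hours of single-concentration exposure. 100 means growth as in untreated cells, lower positive values show inhibition; negative values down to -100 show cell death.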 Calls of active or inactive are those of the source.

Test system: HCT-15 colon
Assay: NCI-60 one-dose screen, 48 h (100 = growth as untreated, 0 = no growth, -100 = all killed)
Settings: 10 µM unless noted
Method: Growth inhibition of the HCT-15 human tumor cell line is measured as a screen for anti-cancer activity. Cells are grown in 96 well plates and exposed to the test compound for 48 hours. Compounds are tested at a single concentration, which is 10^-5 M for most compounds. The reported endpoint is percent growth (GI% or GIPRCNT), where numbers from 0 - 100% represent growth inhibition, and numbers from -100% - 0 represent cell death. For example, a value of 40 represents 60% growth inhibition. A value of 0 means no net growth occurred over the course of the experiment. A value of -40 indicates 40% of cells at the beginning of the experiment died by the end of the experiment. A value of -100 means all cells are dead at the end of the experiment.
NCI-60 Human Tumor Cell Lines Screen was performed using the standard one-dose NCI protocol, which is described in more detail at https://dtp.cancer.gov/discovery_development/nci-60/default.htm.
Compounds with GIPRCNT values below 10 were considered active. Activity score was based on GIPRCNT using the following formula: […]
Score is 0 for GIPRCNT values of 100 or above, 50 for GIPRCNT values of 0, and 100 for GIPRCNT values of -100.

SMILES	growth
C=C1C(=O)O[C@H]2[C@H]1CC/C(COC(=O)c1cccc3ccccc13)=C\CC[C@@]1(C)O[C@@H]21	-46.9% (active)
O=C(C[n+]1cccc(Br)c1)c1ccc2c(c1)CCCC2	99.4% (inactive)
O=C(c1cc(-c2ccc(Cl)cc2)nc2ccccc12)N1N=C(c2ccccc2)CC1c1cc(-c2ccccc2)nn1-c1ccccc1 (stereo not given)	56.7% (inactive)
O=C(Nc1ccccc1F)Nc1ccccc1Cl	106% (inactive)
CN[C@@H](CCCNC(N)=NC/C=C(/C)CCC=C(C)C)C(=O)N(C)[C@@H](CCCNC(N)=NCC=C(C)C)C(=O)N[C@H](C)[C@H](OS(=O)(=O)O)c1ccc(OS(=O)(=O)O)c(COS(=O)(=O)O)c1	113% (inactive)
O=[N+]([O-])c1ccccc1NC1c2ccccc2Oc2ccccc21	37% (inactive)
Cc1cc2nc(-c3c(N)ncc(C#N)c3-c3ccc(Cl)cc3)[nH]c2cc1C	67.2% (inactive)
Nc1nc(Nc2ccc(OCc3cccc(F)c3)cc2)c2c(n1)[nH]c1ccc(O)cc12	-8.62% (active)
COc1ccc(-c2cc3ccc(N(C)C)cc3nc2N)c(F)c1	31% (inactive)
C#CC(=O)/C=C/CCCCCCC#CC(=O)CCC(=O)C#CCCCCCC/C=C/C(=O)C#C	12.4% (inactive)
O=C(Nc1ccc(-n2cc(-c3ccncc3)c(-c3ccc(O)c(Cl)c3)n2)cc1)Nc1cc(C(F)(F)F)cc(C(F)(F)F)c1	61.1% (inactive)
Cc1nssc1=S	104% (inactive)
C=CCn1c(SCC(=O)Nc2ccc(/C(C)=N\O)cc2)nnc1-c1cc(-c2ccc(OC)cc2)nc2ccccc12	36.3% (inactive)
C/C(=N/O)c1ccc(NC(=O)Cn2nc(-c3ccc(Cl)cc3)nc2N)cc1	114% (inactive)
O=[N+]([O-])c1cccc(C(c2ccccc2)c2ccccc2)c1	95.3% (inactive)
COc1ccc(/C=C2\CS(=O)(=O)C/C(=C\c3ccc(OC)cc3)C2=O)cc1	2.14% (active)
O=C(O)c1ccc(-n2cc(/C=N/Nc3ccc(F)cc3)c(-c3cccc(C(F)(F)F)c3)n2)cc1	53.6% (inactive)
CC(Cc1cccc(C(F)(F)F)c1)NCCOC(=O)c1ccccc1 (stereo not given)	105% (inactive)
CC(=O)Oc1ccc(C(OC(C)=O)OC(C)=O)cc1	102% (inactive)
O=C1C(SCCO)=C(SCCO)C(=O)N1c1ccc(-c2ccccc2)cc1	-21.6% (active)

SMILES	growth
CCCCN(CCCC)c1ccc(C(=N)c2ccc(N(C)C)cc2)cc1	-58.7% (active)
NN=C(c1ccc(Cl)cc1)c1ccc(Cl)cc1	90.4% (inactive)
c1ccc(CNCCN(CCNCc2ccccn2)Cc2ccc3ccccc3c2)nc1	1.52% (active)
Oc1ccc(Cl)cc1Sc1cc(Cl)ccc1O	92.9% (inactive)
COc1ccc(-c2nnc(SCC(=O)Nc3ccc(C(=O)/C=C/c4ccccc4)cc3)o2)cc1OC	94.6% (inactive)
Cc1ccc2oc(=O)cc(C3C(C#N)=C(N)Oc4c3ccc3ccccc43)c2c1 (stereo not given)	51.1% (inactive)
Cc1ccccc1C[P+](c1ccccc1)(c1ccccc1)c1ccccc1	107% (inactive)
Nc1ncc(-c2ccc3ncnc(Nc4cncc(Cl)c4)c3c2)cn1	73.2% (inactive)
CO[C@H]1/C=C/C=C/C=C/C[C@H](OC(=O)[C@@H](C)NC(=O)C2CCCCC2)[C@H](C)[C@@H](O)/C(C)=C\CCC2=CC(=O)C=C(NC(=O)C1)C2=O	6.39% (active)
N#CC1=C(N)Oc2c(ccc3ccccc23)C1c1cc(=O)oc2ccc(Cl)cc12 (stereo not given)	25.8% (inactive)
Nc1nc2ccc(CNc3ccc(C(=O)NC(CC(=O)O)C(=O)O)cc3)cc2c(=O)[nH]1 (stereo not given)	39.8% (inactive)
Cc1cccc(CC(=O)c2ccccc2)n1	93.2% (inactive)
C[C@H]1C=C(C[C@@H](O)CC#CC#CCCCCC[C@@H](O)[C@H]2CCC(=O)O2)C(=O)O1	110% (inactive)
Nc1ncnc2c1c(-c1ccc(Oc3ccccc3)cc1)nn2C[C@@H]1SSC[C@H]1O	70.4% (inactive)
O=C1COc2ccccc2C(=O)N1CCCCN1CCCCC1	91.3% (inactive)
Clc1ccc2c(NCCNc3nc(Cl)nc4ccccc34)ccnc2c1	-67.5% (active)
O=C(NCCNc1nccc(-c2c(-c3cccc(O)c3)nc3sccn23)n1)c1ccccc1O	54.5% (inactive)
COc1ccc(-c2nn(-c3ccc(NC(=O)c4ccc(Cl)c(C(F)(F)F)c4)cc3)cc2-c2ccncc2)cc1Cl	-26% (active)
COc1cccc(/C=N/C(=S)NC2(C)C3CCC(C3)C2(C)C)c1O (stereo not given)	32.5% (inactive)
CCn1c(SCC(=O)c2ccc(Br)cc2)nnc1-c1cc2c([nH]c3ccccc32)c(-c2cccc(O)c2)n1	56.2% (inactive)
